Our source for the INHIBITION values is ChEMBL document CHEMBL4513216, “Probing the Open Global Health Chemical Diversity Library for Multistage-Active Starting Points for Next-Generation Antimalarials” (ACS Infect Dis, 2020).

SMILES strings stand for the structures. Among all 68,000 compounds or so, about 2,700 (4%) showed an effect of 50% or more. The list comes from a sample in which strong results are over-represented; it also holds similar structures and randomly drawn compounds.

The subject of this assay is Plasmodium berghei. Nature of the assay: Screen against P. berghei liver stage (PbLuc), transformed with Luciferase, at 2uM. The assay is classed as functional, HepG2. As to conditions: tested at 2 uM.
Turning to `CNC(=O)COC1COC2(CCN(Cc3cccnc3)CC2)C1` (configuration not stated), the INHIBITION was determined as 28.88%.
As to `c1ccc(CN2CCc3nnc(CN4CCCCC4)n3CC2)nc1`, the INHIBITION is 2.71%.
Consider `CC(C)COC1CC2(CCN(C(=O)Cc3ccccn3)CC2)C1`, for which the INHIBITION turned out to be -9.07%.
With `O=c1c2cccc(C(F)(F)F)c2ncn1CCN1CCNCC1` the figure was 50.61%; with `NC(=O)NC(=O)C(c1ccccc1)N1CCN(Cc2ccc(Cl)s2)CC1` (configuration not stated), -72.31%; with `CC(C)NC(=O)N1CCC2(CC1)[C@@H]1CN(C(=O)N(C)C)C[C@@H]1C(=O)N2C`, 24.36%.
In the case of `Cc1noc([C@@H]2C[C@H]3CN(C(=O)C4CCN(C)CC4)C[C@H]3O2)n1`, the INHIBITION is reported as 33.12%.
Next, `O=C(Cc1ccc(F)cc1)NCCNCc1cccc(O)c1`: -49.9%; `COc1ccc(CN2CCC3(CCN(c4cccnc4)C3=O)C2)cc1` (configuration not stated): 0.83%; `O=C1CCCN1CCCNCc1cc(O)c2cccc(Cl)c2n1`: -15.85%.
Regarding `CCS(=O)(=O)NCC1OCCc2cn(CC3CCOCC3)nc21` (configuration not stated), the INHIBITION was found to be 62.4%.
With `CN(C(=O)CCNC(=O)C1COc2ccccc21)c1ccccc1` (configuration not stated) the figure was -0.3%; with `CC(NC(=O)COc1cccc[n+]1[O-])C1CC1` (configuration not stated), 25.69%.
Next, `Cc1[nH]c2ccccc2c1-c1ccnc(NCCN2CCCCC2)n1`: -2.21%.
With `O=C(Cn1nc(C(F)(F)F)c(Br)c1C1CC1)N1CCOCC1` the figure was 6.33%.
On to `C[C@H]1CN2C[C@H](O)CC2CN1Cc1ccc2nccnc2c1` (some centres not stated), for which the INHIBITION is -36.08%.
Next, `Cn1nc(Br)c2c(NCCN)ncnc21`: 60%; `CCC(NC(=O)C1CCN(S(C)(=O)=O)CC1)c1ccc(C)cc1C` (configuration not stated): 20.49%.
With `CC(=O)N1CCCC(c2cnc(-c3c(C)nn(C)c3C)cn2)C1` (configuration not stated) the figure was 20.08%; with `CC(C)N(C(=O)CCc1ccco1)C1CCOCC1`, 76.6%.
With `CN1C(=O)[C@@H]2CC[C@H]1CN(Cc1cccc(OCc3ccccn3)c1)C2` the figure was 26.75%; with `Cc1ccc(F)cc1NC(=O)CCn1cncn1`, 5.31%.
For the compound `CNc1nnc(CCn2nc(C)c(Br)c2C)s1`, the INHIBITION was 6.05%.
With `O=C(Nc1ccccc1)[C@H]1O[C@H](CCN2CCCCC2)CC[C@@H]1O` the figure was 4.04%; with `Cn1ccnc1CN1CCC2(CC1)CN(c1cncnc1)C(=O)CO2`, 7.71%; with `O=C(N1CCCO1)[C@@]12CCO[C@@H]1CCN(Cc1cccs1)C2`, 17.31%.
With `Cn1cc(C2CCCN2C(=O)COCCOc2ccccc2)cn1` (configuration not stated) the figure was -24.75%; with `O=C(Cc1ccc(CO)cc1)N1CCN(CC2CC2)[C@@H]2CS(=O)(=O)C[C@@H]21`, 63.46%; with `COCC(C)Nc1ccc(-c2nc(Cc3ccc(F)cc3)no2)cn1` (configuration not stated), 31.51%.
In the case of `CC(C)CN1CC[C@@H]2[C@H](CC1)N(S(C)(=O)=O)CCS2(=O)=O`, the INHIBITION is given as 30.95%.
With `O=C([C@@H]1CCO[C@@H]2CCN(CC3CC3)C[C@H]21)N1CCCCO1` the figure was 57.07%; with `CN(C)Cc1cnc2n1CCN(C(=O)NCc1ccccc1)CC2`, 53.44%.
With `COCC(O)CN1CCC(NC(=O)c2cccc(C)c2)CC1` (configuration not stated) the figure was 2.32%; with `Cc1nn(C)c2nc(NC(C)c3nnn[nH]3)sc12` (configuration not stated), -16.31%; with `c1ccc(CCN2CCCC(c3ccnc4nccn34)C2)cc1` (configuration not stated), 32.74%.
As for `O=C(NCCN1CCCCC1=O)C1CCC(=O)N(C2CCCC2)C1` (configuration not stated), the INHIBITION was found to be 54.29%.
For `CCN(CC)c1nc(Nc2cccc(C(=O)O)c2)nc2ccccc12`, the INHIBITION is on record as 22.51%.
Next, `Cc1cccc(C(=O)N2CCC3(CC2)CC(c2cnn(C)c2)CO3)c1` (configuration not stated): 11.79%; `CCCn1cnc2c1CN(S(=O)(=O)c1ccc(F)cc1)[C@H](C(=O)OC)C2`: 46.32%; `CCOC(=O)c1nc(CN2CCC(NC(=O)C(C)C)CC2)cs1`: -3.25%.
With `Cn1nc(C2CCN(CC(=O)NC3CC3)CC2)n(-c2ccccc2)c1=O` the figure was 60.64%; with `CCCn1nccc1NC(=O)CN1CCCC1Cn1cccn1` (configuration not stated), 33.9%.
With `c1ccc(Cn2cc3c(n2)C(CNCC2CCOCC2)OCC3)nc1` (configuration not stated) the figure was 26.66%; with `CC(C)c1cc(C(=O)NCCN2CCCS2(=O)=O)n[nH]1`, -61.61%; with `O=C(O)CC(NC(=O)CCCc1cccs1)c1ccc(F)cc1` (configuration not stated), 57.2%.
For the compound `Cc1ccc(S(=O)(=O)N2CCC(Oc3ccccn3)CC2)c(C)c1`, the INHIBITION was 56.24%.
Next, `Cn1c(=O)oc2cc(Nc3nccnc3C#N)ccc21`: 9.42%.
Next, `CC(C)OC(=O)CC(NC(=O)CCn1cccn1)c1ccccc1` (configuration not stated): 67.28%.
Next, `COCC1CN(C(=O)CC2Cc3ccccc3C2)Cc2c1cnn2C` (configuration not stated): 56.25%; `Cc1nc[nH]c1CN(Cc1ccc(F)cc1)C1CC(C)(C)NC(C)(C)C1`: -24.35%; `O=C(NC1CC1)C1CN(c2nc3ccccc3s2)CCN1` (configuration not stated): -17.07%.
With `CCN(C)Cc1cccc(CNC(=O)CSCc2ccncc2)c1`, the INHIBITION stood at -56.58%.
In the case of `Cc1nn(C)c(N(C)C)c1CNCCC(=O)NC1CCCCC1`, the INHIBITION was 68.24%.
With `CCN(CCc1nc2cc(C)ccc2[nH]1)C(=O)[C@@H](N)Cc1c[nH]cn1` the figure was -2.23%; with `COc1ccc(N2CCC(NC(=O)c3ccc(C#N)cc3)CC2)cc1`, 45.62%.
Consider `OCCOCc1n[nH]c2c1CN(Cc1cccs1)C2`, for which the INHIBITION came to 52.74%.
With `Cn1ccnc1CN1CCOC(Cc2ccccc2)C1` (configuration not stated) the figure was -19.43%; with `COCC1c2c(cnn2CC2CC2)CCN1Cc1ccc(OC)cc1` (configuration not stated), -4.92%; with `COc1ccc(CN2CCN(Cc3nccn3C)C(C)C2)cc1F` (configuration not stated), -13.34%.
Consider `COc1ccccc1Oc1ncccc1CNC(=O)[C@H](N)CC(C)(C)C`, for which the INHIBITION worked out at 62.39%.
With `CS(=O)(=O)NC[C@@H]1OC[C@H]2CN(C(=O)c3ccccc3)CC[C@H]21` the figure was 39.18%; with `CCCc1noc(C(C)S(=O)(=O)Cc2nc(C3CC3)no2)n1` (configuration not stated), -7.66%.
Turning to `CC(C)c1nc(C2CCCN(C(=O)CCn3cncn3)C2)no1` (configuration not stated), the INHIBITION turned out to be 64.16%.
Next, `CCN1CC2(CCN(CC3COCCO3)CC2)OC1=O` (configuration not stated): 65.1%.
Next, `Cn1cc(CN2CC[C@H]3O[C@@H](C(=O)NC4CC4)CC[C@H]32)cn1`: -43.66%.
Next, `NC(=O)COc1ccc(CNCc2ccc(F)c(F)c2)cc1`: -52.95%.
In the case of `CNC(=O)c1ccc(C(=O)N2CCCCC2Cn2cc(C)cn2)cn1` (configuration not stated), the INHIBITION amounted to 61.96%.
With `CN1CCC2(COCCN(Cc3cccc(C#N)c3)C2)C1` (configuration not stated) the figure was 16.03%; with `Cc1cc(-c2nn(C)c(Cl)c2CN2CC[C@H](CO)[C@@H](O)C2)no1`, -5.87%; with `Cc1ccc(CN2CC[C@H]3CO[C@H](CN4CCCC4)[C@H]3C2)o1`, 50.85%.
With `O=C(Nc1ccccc1)NC1CCN(C2CCOC2)CC1` (configuration not stated) the figure was -22.24%; with `c1ccc(N2CCCC3(COCCN(c4nccs4)C3)C2)nc1` (configuration not stated), -29.98%; with `COc1ccccc1CC(=O)NC(C)c1nc2cccnc2n1C(C)C` (configuration not stated), 24.44%.
With `CS(=O)(=O)NCCNc1ncnc2cccc(F)c12` the figure was 17.73%.
As to `Cc1cnn(CC2CCCCN2C(=O)c2ccc(NC3CC3)nc2)c1` (configuration not stated), the INHIBITION came to 14.53%.
With `COCCN(Cc1ccncc1)C(=O)C1COc2ccccc2C1` (configuration not stated) the figure was 33.9%; with `CCCn1c(O)nnc1SCC1OCCc2ccccc21` (configuration not stated), -10.86%.
With `CC(C)(C)CC(=O)NCCn1nc(C2CCNC2)c2cccnc21` (configuration not stated) the figure was 21.13%; with `O=c1c(Cc2ccccc2)c(O)ccn1CCc1ccccc1`, 44.59%; with `COc1cccc(N2CCC(N3C[C@@H](NC(C)=O)[C@H](C(C)C)C3)CC2)c1`, 52.98%.
With `Cc1cc(C)c(C(=O)N2CCc3c(ncn3CCc3ccccc3)C2)[nH]1` the figure was 0.51%; with `Cc1nn(C)c(N2CCOCC2)c1CNCc1ccnc(N(C)C)c1`, 17.11%; with `Nc1nc(O)cc(N2CCC(c3cc(Cc4ccccc4)n[nH]3)CC2)n1`, 5.41%.
Take `O=C(NCc1cccs1)[C@H]1CC[C@@H]2[C@@H](CCN2c2ncccn2)O1`: the INHIBITION is reported as -23.39%.
With `CCC1(c2ccc(NS(=O)(=O)N(C)C)cc2)CCC(=O)NC1=O` (configuration not stated) the figure was -11.81%; with `CN(C)CC(=O)N1CCC2(CC(=O)N(c3cccc(C#N)c3)C2)C1` (configuration not stated), -3.08%; with `CCc1ccc(CN(C)C(=O)c2cnc3c(c2)nc(N)n3CC)nc1`, 17.5%.
With `COc1ccc(CN2C[C@@H]3COC[C@@H](N4CCN(C)CC4)[C@@H]3C2)cc1` the figure was -54.53%.
With `CC(C)Cc1cc(C(=O)NC(C)C)[nH]n1` the figure was 31.66%; with `CCCS(=O)(=O)N1CCC2(CCC(=O)N(CCc3cccnc3)C2)CC1`, 31.96%.
`COCC1CN(C(=O)Cc2cccs2)Cc2c1cnn2C` (configuration not stated): the INHIBITION is given as -41.11%.
For the compound `FC(F)C(F)(F)COCc1ncnn1-c1ccc2c(c1)OCO2`, the INHIBITION amounted to 57.34%.
Take `Cc1cc2c(N)nc(=O)n(CC(=O)Nc3cccc(Cl)c3)c2s1`: the INHIBITION is on record as 6.05%.
With `c1ccc(-c2ccc(C3CNCCO3)nc2)cc1` (configuration not stated) the figure was 36.92%; with `CCc1nnsc1C(=O)NCc1c(C)nn(CCOC)c1C`, 24.05%.
Regarding `CCCc1noc(CNc2ccc(C(=O)N3CCCC3)cc2C)n1`, the INHIBITION is recorded as -11.2%.
With `COC(=O)c1cc(C(=O)N2CCCCCC2)n(-c2ccccc2)n1` the figure was 63.95%; with `NC(=O)C1CCN(C(=O)c2cccn2Cc2cccs2)CC1`, 3.97%.
With `COc1ccc(-n2ncc(C(C)NC3CCSCC3)c2C)cc1` (configuration not stated) the figure was -62.99%; with `CSc1cccc(CN(C)C(=O)Nc2nc(C)n(C)n2)c1`, 4.12%.
With `COCCn1c2c(ccc1=O)CC(NCc1cccnc1OC)CC2` (configuration not stated) the figure was -1.81%; with `CN1CC(C(=O)NCCc2ccc(F)c(Br)c2)CC1=O` (configuration not stated), -5.13%.
For the compound `Cc1n[nH]c(C)c1CC(=O)NCCc1ccccc1`, the INHIBITION amounted to 25.21%.
With `Cc1noc(C)c1CN1CC[C@H]2OCC[C@@]2(C(=O)NC2CCCC2)C1` the figure was -6.61%; with `O=C(NCC1CC1)C1CN(C(=O)c2cccs2)CC12CCOCC2` (configuration not stated), -4.92%.
Next, `COC1CCN(C(=O)C2CC(=O)N(c3ccccc3Br)C2)CC1` (configuration not stated): 22.86%; `Cc1cnn(CC2CCCN2C(=O)CCc2ccncc2)c1` (configuration not stated): -5.39%.
With `CC(C)c1noc(C(C)N2CCN(Cc3cccs3)CC2)n1` (configuration not stated) the figure was 41.76%.
Regarding `FC1(F)CCN(Cc2cccnc2)CC12CCN(c1ccccc1)C2` (configuration not stated), the INHIBITION was 31.41%.
As for `O=C1N(CC2CC2)CCCC1(O)CN1CCc2[nH]ncc2C1` (configuration not stated), the INHIBITION is 61.42%.
Next, `CC(=O)Nc1nc(C(=O)NCc2ccc(N3CCOC(C)C3)nc2)cs1` (configuration not stated): 13.36%; `Cc1ccc(-c2noc(CN3CCCC(Cn4cncn4)C3)n2)cc1` (configuration not stated): -35.33%; `CC1(NC(=O)CC2CCc3ccccc32)CCOCC1` (configuration not stated): 60.15%.
With `CCCc1nc(C)cc(N2CCC3(CCC(=O)N(CCCO)C3)CC2)n1` the figure was -25.22%; with `Cc1cnccc1N1CCCN(C(=O)CCCc2cn[nH]c2)CC1`, 9.17%.
Next, `CCC(NC1CSCCSC1)c1ccc(S(C)(=O)=O)cc1` (configuration not stated): 9.51%; `CCc1ncc2c(n1)CN(c1nnc(C)c(C)c1C#N)CC2`: 23.43%.
